Several values for one entry are separate records, joined by “and”; a condition that tells them apart may be missing. Equal values may be shown once. Inconclusive results are not listed. A call without a number means that no potency is given here. A number with no mark means an inactive call. Activity calls are given as the source filed them. Calls follow the shape of the dose curve; as a rule, active = well fitted curve in the direction sought with a large enough effect; inconclusive = small, poorly fitted or top-dose-only effect, or another doubt; inactive = no such curve, though single readings can be large; an effect the other way counts as inactive or inconclusive.
Tests used:
[1] = molecular target: Cellular tumor antigen p53 (Homo sapiens) (UniProt P04637); test: Primary qHTS for small molecule compounds that upregulate eGFP-tagged delta133p53alpha (in N-terminal) cells. (AID 2060322); details: NCI-H358 eGFP-delta133p53alpha fluorescence, 24 h; activation: hits give high values;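 also: cells pre-induced with doxycycline then dosed without doxycycline; series mostly up to about 56 µM; nearly all actives have a fitted effect of over 75% in size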
Summary of the method: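 NCI-H358 cells pre-induced 24 h with 10 ng/ml doxycycline for eGFP-delta133p53alpha, plated dox-free and exposed 24 h at 37C to titrated compounds. Fixed, Hoechst-stained; gated GFP peak intensity by laser scanning cytometry, normalized to DMSO (0%) and 57.5 uM 5-azacytidine (100%).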

[2] = molecular target: Aldehyde dehydrogenase, mitochondrial (Homo sapiens) (UniProt P05091); test: qHTS for Inhibitors of the Aldehyde Dehydrogenase Family (ALDH2) Primary screen (AID 2061308); also: nearly all actives have a fitted effect of over 55% in size
[3] = molecular target: Retinaldehyde dehydrogenase 3 (Homo sapiens) (UniProt P47895); test: qHTS for Inhibitors of the Aldehyde Dehydrogenase Family (ALDH1A3) Validation screen (AID 2061312); also: nearly all actives have a fitted effect of over 45% in size
[4] = molecular target: Retinaldehyde dehydrogenase 3 (Homo sapiens) (UniProt P47895); test: qHTS for Inhibitors of the Aldehyde Dehydrogenase Family (ALDH1A3) Primary screen (AID 2061315)
[5] = BET inhibitor-based combinations targeting novel dependencies in MECOM-rearranged (r) AML: SET-2 cell line (AID 2202231); details: SET-2 AML cells viability, CellTiter-Glo luminescence, 48 h; viability: hits give low values, concentration not given here; also: nearly all actives have a fitted effect of over 35% in size; also: potency is read from the fitted curve at half-maximal effect
Summary of the method: (§1)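 Readout: CellTiter-Glo luminescence. Exposure: 48 h, 11 concentrations, 500 cells/well. Metric: AUC and within-line Z-AUC after DMSO/empty-well normalization.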

[6] = BET inhibitor-based combinations targeting novel dependencies in MECOM-rearranged (r) AML: OCI-AML3 cell line (AID 2202232); details: Potency: OCI-AML3 viability; also: nearly all actives have a fitted effect of over 35% in size; also: potency is read from the fitted curve at half-maximal effect
Summary of the method: as §1

[7] = BET inhibitor-based combinations targeting novel dependencies in MECOM-rearranged (r) AML: MV-4-11 cell line (AID 2202233); also: nearly all actives have a fitted effect of over 45% in size; also: potency is read from the fitted curve at half-maximal effect
Summary of the method: (§2)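 Seeding density was 500 cells/well, and drug exposure lasted 48 hr under standard culture conditions. Read-out used CellTiter-Glo reagent with a 15 min room-temperature incubation before luminescence measurement; AUC and Z-AUC summarize the normalized responses.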

[8] = BET inhibitor-based combinations targeting novel dependencies in MECOM-rearranged (r) AML: HNT-34 cell line (AID 2202234); also: nearly all actives have a fitted effect of over 35% in size; also: potency is read from the fitted curve at half-maximal effect
Summary of the method: as §2

[9] = BET inhibitor-based combinations targeting novel dependencies in MECOM-rearranged (r) AML: AML-194 cell line (AID 2202237; also: nearly all actives have a fitted effect of over 40% in size)
Summary of the method: as §1

[10] = BET inhibitor-based combinations targeting novel dependencies in MECOM-rearranged (r) AML: AML-191 cell line (AID 2202236; also: potency is read from the fitted curve at half-maximal effect; nearly all actives have a fitted effect of over 35% in size)
Summary of the method: as §1

[11] = BET inhibitor-based combinations targeting novel dependencies in MECOM-rearranged (r) AML: UCSD-AML1 cell line (AID 2202235); also: potency is read from the fitted curve at half-maximal effect; nearly all actives have a fitted effect of over 40% in size
Summary of the method: as §2

Cellular tumor antigen p53 (Homo sapiens), sequence (P04637 whole entry, looked up): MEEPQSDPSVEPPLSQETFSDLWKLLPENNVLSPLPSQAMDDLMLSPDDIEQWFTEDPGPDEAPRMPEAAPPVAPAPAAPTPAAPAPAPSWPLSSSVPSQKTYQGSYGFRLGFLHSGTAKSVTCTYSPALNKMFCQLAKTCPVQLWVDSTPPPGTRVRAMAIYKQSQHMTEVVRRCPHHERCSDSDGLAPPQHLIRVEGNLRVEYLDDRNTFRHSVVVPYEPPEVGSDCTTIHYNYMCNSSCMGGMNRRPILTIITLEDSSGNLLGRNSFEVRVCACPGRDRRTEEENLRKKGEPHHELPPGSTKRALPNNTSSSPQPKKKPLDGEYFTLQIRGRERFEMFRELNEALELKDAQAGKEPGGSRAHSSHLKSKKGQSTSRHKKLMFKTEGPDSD

Structure (SMILES)	activation [1]	Potency [2]	Potency [3]	Potency [4]	Potency [5]	Potency [6]	Potency [7]	viability [5]	Potency [8]	Potency [9]	Potency [10]	Potency [11]
Cc1sc2c(c1C)C(c1ccc(Cl)cc1)=NC(CC(=O)Nc1ccc(O)cc1)c1nnc(C)n1-2 (configuration not stated)	-21.2%	inactive	inactive	inactive	1320 nM (active)	263 nM (active)	296 nM (active)	–	–	–	–	–
CCc1c(C(=O)C(N)=O)c2c(OCC(=O)O)cccc2n1Cc1ccccc1	-24.6% and -2.39%	inactive	inactive	inactive	–	inactive	inactive	113%	inactive	inactive	–	–
Cc1sc2c(c1C)C(c1ccc(Cl)cc1)=N[C@@H](CC(N)=O)c1nnc(C)n1-2	10%	inactive	inactive	inactive	372 nM (active)	–	–	–	–	–	209 nM (active)	–
CC[C@@H](C)[C@H]1C(=O)O[C@H](C(C)C)C(=O)N(C)[C@@H]([C@@H](C)CC)C(=O)O[C@H](C(C)C)C(=O)N(C)[C@@H]([C@H](C)CC)C(=O)O[C@H](C(C)C)C(=O)N1C	9.82%	inactive	–	inactive	–	–	–	–	–	–	–	–
COC(=O)[C@@]1(C)C(=O)C=C[C@]2(C)c3c(O)cc(C(C)C)cc3[C@H](O)[C@@H](OC(C)=O)C12 (some centres not stated)	-3.05%	inactive	–	inactive	–	–	–	–	–	–	–	–
CC[C@H]1/C=C\C=C/C[C@@H](C)[C@H](O)[C@@](C)(O)C(=O)[C@@H](C)[C@H](O)[C@@H](C)C(=O)[C@@H](C)[C@H](O)[C@@H](C)/C=C\C(=O)O[C@@H]2[C@H](C)[C@H](CC1)O[C@]1(CC[C@H](C)[C@H](C[C@@H](C)O)O1)[C@H]2C	26.3%	inactive	inactive	inactive	4170 nM (active)	–	26.3 nM (active)	–	46.8 nM (active)	–	1180 nM (active)	7420 nM (active)

From PubChem BioAssay (NCATS)
